HT1080 IDH1KD tx – qHTS for induction of synthetic lethality in tumor cells producing 2HG: qHTS for the HT-1080-IDH1KD cell line. HT-1080 IDH1 knockdown viability, ATP luminescence, 48 h. Potency, µM (top dose mostly 46.1 µM), for the others: top-dose activity, negative = toxicity, actives largely listed as cytotoxic. hit rate 2% among 360,000;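 also: potency is read from the fitted curve at half-maximal effect; 0% = DMSO wells and -100% = cell-free medium wells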
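CellTiter-Glo luminescence after 48 h compound exposure at 37 degrees C of IDH1-knockdown HT-1080 cells in 5% FBS RPMI. %Activity scaled between DMSO wells and cell-free media wells, with curves fitted and assigned curve classes.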
HT1080NT lethal – qHTS for induction of synthetic lethality in tumor cells producing 2HG: qHTS for the HT-1080-NT fibrosarcoma cell line | HT-1080-NT fibrosarcoma viability, CellTiter-Glo ATP luminescence, 48 h | Potency, µM (highest dose often 46.1 µM), for the others: at the top dose activity, negative = less viability, usual class: cytotoxic | hit rate 1.6% among 360,000 | AID 686970, 2013;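 also: NT is the 2HG producing partner of a matched IDH1 knockdown line; potency is read from the fitted curve at half-maximal effect; 0% = DMSO-treated cells and -100% = media-only wells without cells; nearly all actives have a fitted effect of over 55% in size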
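HT-1080-NT fibrosarcoma cells (2HG-overproducing), 750 cells/well in RPMI with 5% FBS, dosed after 2 h and incubated 48 h at 37C. CellTiter-Glo luminescence normalized to DMSO and no-cell wells; concentration-response curves fitted and classed.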
IL1B secr inh – qHTS for Inhibitors of Inflammasome Signaling: IL-1-beta AlphaLISA Primary Screen; THP-1 LPS/ATP IL-1B secretion, AlphaLISA, 16 h; active compounds read low; activity change, % at 57.5 µM; hit rate 4.7% among 360,000; in the data active = activity change below about -50%; inconclusive = mostly about -30% to -49%
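THP-1 cells pretreated 1 hr with compounds (up to 57.5 uM final), then stimulated with LPS (250 ng/mL final) plus ATP (1.25 mM final); secreted IL-1B measured by AlphaLISA after 16 hr, decreased signal indicating inhibition.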
DT40 TDP1 no CPT – qHTS for Inhibitors of human tyrosyl-DNA phosphodiesterase 1 (TDP1): qHTS in cells in absence of CPT; Potency, µM (doses to about 46.2 µM), without a hit: top-dose activity change, negative = growth inhibition, hits mostly inhibitors; AID 686978, 2013; hit rate 15% among 420,000; DT40 Tdp1-/- hTDP1 cells, no CPT, ATP luminescence, 48 h; also: potency is read from the fitted curve at half-maximal effect; nearly all actives have a fitted effect of over 55% in size
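Camptothecin absent (DMSO only). Human TDP1-complemented DT40 knockout cells, 400 cells/well, 37 °C for minimum 48 hr; ATP measured via CellTiter-Glo, 30 min dark incubation, luminescence.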
TDP1 cell CPT – qHTS for Inhibitors of human tyrosyl-DNA phosphodiesterase 1 (TDP1): qHTS in cells in presence of CPT | Potency, µM (top dose mostly 46.2 µM), for inactives: top-dose activity change, negative = growth inhibition, actives largely listed as inhibitors | AID 686979, 2013 | hit rate 12% among 420,000 | chicken DT40 Tdp1-/-;hTDP1 cells + 20 nM CPT, ATP luminescence, 48 h; also: potency is read from the fitted curve at half-maximal effect; nearly all actives have a fitted effect of over 55% in size
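Chicken DT40 Tdp1-/- cells stably complemented with human TDP1 were seeded at 400 cells/well in medium containing 20 nM camptothecin, exposed to pin-transferred compounds, and grown at 37 °C for at least 48 hr. Viability was read as ATP luminescence.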
* hit, by the source's call; u = inconclusive; x = not tested or not shown. Rows were chosen to be rich in hits. Some 19% of all compounds tested hit in one or more screens of this group. Unless noted, calls follow the shape of the dose curve; as a rule, active = well fitted curve in the direction sought with a large enough effect; inconclusive = small, poorly fitted or top-dose-only effect, or another doubt; inactive = no such curve, though single readings can be large; an effect the other way counts as inactive or inconclusive. Unless noted, % is scaled to controls: 0 for no effect and ±100 for the full control effect.

SMILES	HT1080 IDH1KD tx	HT1080NT lethal	IL1B secr inh	DT40 TDP1 no CPT	TDP1 cell CPT
CN(C)c1nc(OCCNC(=O)COc2ccc(Cl)cc2Cl)nc(N2CCOCC2)n1	-4%	-9%	19	13µM*	15µM*
Cc1cc(C)n2c(NCc3ccccc3)c(CCc3ccccc3)nc2n1	-18%	-12%	41	u	u
CC(C)(C)C1CCc2onc(C(=O)Nc3cccnc3)c2C1 (configuration not stated)	-19%	-9%	-25	-19%	-15%
Brc1cc2c(cc1/C=N/Nc1nc(N3CCCC3)nc(N3CCOCC3)n1)OCO2	18%	13%	u	16µM*	26µM*
C=CC[C@H](CC(=O)OC(C)(C)C)C(=O)OC[C@@H]1CCCN1C(=O)[C@H](CC=C)CC(=O)N[C@H](CO)Cc1ccccc1	-2%	0%	-29	u	26µM*
CN(CC1CCCO1)S(=O)(=O)c1ccc(C(=O)Nc2ccc3c(c2)OCO3)cc1 (configuration not stated)	6%	4%	11	u	u
Cc1ccc(NC(=O)c2ccc(CNS(=O)(=O)c3ccc4c(c3)C(C)(C)C(=O)N4C)cc2)cc1C	x	x	x	12µM*	15µM*
Cc1nn(C(C)C)c(C)c1CN1CCC(C(=O)Nc2cccc(-c3cccc(F)c3)c2)CC1	21µM*	15µM*	-52*	u	23µM*
O=C(CSc1c(Cl)cccc1Cl)N1CCC(c2nc3ccccc3s2)CC1	-27%	-19%	-16	21µM*	u
CC(=O)c1cccc(NC(=O)c2ccc(NS(C)(=O)=O)cc2)c1	18%	19%	13	-13%	4%
Cc1nn(Cc2ccccc2Cl)c(C)c1NC(=O)c1cc(-c2ccc(F)cc2)on1	-2%	7%	20	-21%	u
CC1=C(C(=O)OCC(C)C)C(c2cc3c(cc2Br)OCO3)NC(=O)N1C (configuration not stated)	u	u	-7	u	18µM*
Cc1c(C(=O)NCCc2ccccc2)oc2ccc(S(=O)(=O)N3CCOCC3)cc12	-1%	-11%	-4	u	-24%
CC1=C(c2ccc(Cl)cc2)S(=O)(=O)N=C1N1CCN(c2cccc(C)c2)C(C)C1 (configuration not stated)	x	x	x	5.2µM*	5.2µM*
COc1cc2c(cc1OC)C(C)N(CC(=O)Nc1ccc(C)c(S(=O)(=O)N3CCOCC3)c1)CC2 (configuration not stated)	u	16µM*	-3	16µM*	u
O=C1C2C3C=CC(c4ccccc4)(C2C(=O)N1c1cccc(Cl)c1)C1C(=O)N(c2cccc(Cl)c2)C(=O)C31 (configuration not stated)	-17%	-10%	-3	15µM*	15µM*
O=C(c1cccc([N+](=O)[O-])c1)N1c2ncnn2C2(CCCCC2)[C@@H]2CCCC[C@@H]21	x	x	x	8.2µM*	u
CCOc1ccc(C(=O)CCN2CCCCCC2)cc1	u	u	u	2.9µM*	3.7µM*
CCOC(=O)c1c(NC(=O)CN2CCN(c3ccc(Cl)cc3)CC2)sc(C)c1C	28%	0%	19	u	u
COc1ccc(C2C3=C(COC3=O)Oc3cc4c(cc32)OCO4)cc1OC (configuration not stated)	u	5.8µM*	9	1.5µM*	1.8µM*
CC(=O)n1nc2nc(C)cc(C)c2c1N	-5%	0%	35	2%	-16%

Screening data deposited in PubChem BioAssay by National Center for Advancing Translational Sciences (NCATS).
